The values below come from the supplement of paper PMC10127200.

Structures can show the parent of a compound that is named as a salt.

Assay in all cases: Euclidean distance of Cell Painting phenotypic profile (signed KS, 77 features) to DMSO centroid (dimensionless distance); 5 or 10 uM (library dependent); higher = stronger phenotypic change vs DMSO (phenoactivity)
What all share (settings): 48 h

One experiment concerns 786-O. The gist of the method: (§1)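 Phenoactivity is computed as Euclidean distance to the median vehicle profile. The profiles, drawn from 77 Harmony features scored as signed Kolmogorov-Smirnov statistics versus same-plate vehicle wells, were corrected for plate position, correlation-weighted and replicate-averaged at the top dose. Stained cells were imaged confocally at 20X (9 fields/well) after 48 h with library compounds at 10 or 5 uM, 0.1% DMSO final, in five cancer lines and a healthy fibroblast line.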

A further experiment has as its system A549. In short, it runs like this:
as §1

A further experiment concerns DU145. The gist of the method:
as §1

A further experiment has as its system FB. The gist of the method: as §1
The test system of another experiment is HEPG2. The gist of the method:
as §1

The subject of a further experiment is OVCAR4. The gist of the method: as §1

Consider `CC1(C)S[C@@H]2[C@H](NC(=O)[C@H](N)c3ccc(O)cc3)C(=O)N2[C@H]1C(=O)O` [Amoxicillin], for which the Euclidean distance came to 1.02 in the experiment on 786-O; 1.01 in the experiment on A549; 0.78 with DU145; 0.837 with FB; 0.318 in the experiment with HEPG2; 1.22 in the experiment on OVCAR4.

`COc1cc(Br)c(Nc2nc(-c3c(C)nc4ncccn34)cs2)c(Br)c1`: the Euclidean distance was 3.62 in the experiment on 786-O; 2.67 in the experiment with A549; 2.18 in the experiment on DU145; 2.66 in the experiment with FB; 4.16 in the experiment with HEPG2; 1.63 in the experiment with OVCAR4.

As to `NC(=S)N/N=C/c1ncccc1N` [Triapine], the Euclidean distance with 786-O amounted to 3.56; in the experiment on A549, 2.65; in the experiment on DU145, 3.67; in the experiment with FB it was 3.09; in the experiment with HEPG2 it was 2.83; with OVCAR4, 3.6.

As to `CCOc1cc(N)c(Cl)cc1C(=O)NCC1CN(Cc2ccc(F)cc2)CCO1` (centres undefined) [Mosapride], the Euclidean distance in the experiment on 786-O came to 1.2; with A549 it was 0.542; with DU145 it was 0.858; with FB it was 1.33; with HEPG2 it was 0.651; in the experiment with OVCAR4, 1.09.

With `CC(CCc1ccccc1)NCC(O)c1ccc(O)c(C(N)=O)c1` (centres undefined) [Labetalol HCl], the Euclidean distance in the experiment on 786-O is 1.08; in the experiment with A549, 0.727; in the experiment on DU145, 0.701; in the experiment with FB, 1.03; in the experiment on HEPG2, 0.361; in the experiment on OVCAR4 it was 1.22.

Consider `CCOc1cc2ncc(C#N)c(Nc3ccc(OCc4ccccn4)c(Cl)c3)c2cc1NC(=O)/C=C/CN(C)C` [Neratinib (HKI-272)], for which the Euclidean distance was found to be 2.26 with 786-O; 2.39 in the experiment on A549; 2.02 with DU145; 4.01 in the experiment on FB; 0.96 in the experiment on HEPG2; 2.16 with OVCAR4.

`CCOC(=O)C1=C[C@@H](OC(CC)CC)[C@H](NC(C)=O)[C@@H](N)C1` [Oseltamivir phosphate]: the Euclidean distance with 786-O turned out to be 0.628; in the experiment on A549 it was 0.678; in the experiment on DU145 it was 0.967; with FB, 1.19; in the experiment on HEPG2, 0.883; with OVCAR4, 1.1.

For the compound `O=C1OC2(c3ccc(O)cc3Oc3cc(O)ccc32)c2ccccc21` [Fluorescein], the Euclidean distance in the experiment on 786-O stood at 0.775; in the experiment with A549, 0.447; in the experiment on DU145 it was 0.83; in the experiment with FB it was 0.881; with HEPG2, 1.12; in the experiment on OVCAR4, 1.27.

As for `CC(C)n1nc(-c2ccc3oc(N)nc3c2)c2c(N)ncnc21`, the Euclidean distance amounted to 3.74 in the experiment on 786-O; 3.47 in the experiment on A549; 2.16 with DU145; 5.4 with FB; 2.31 in the experiment with HEPG2; 3.52 in the experiment on OVCAR4.

For `Cc1ccc(NC(=O)c2cccc(C(C)(C)C#N)c2)cc1Nc1ccc2ncn(C)c(=O)c2c1`, the Euclidean distance turned out to be 1.3 in the experiment on 786-O; 2.03 in the experiment on A549; 1.98 in the experiment with DU145; 3.42 with FB; 1.53 in the experiment on HEPG2; 0.804 with OVCAR4.

As to `C/C=C(/C(=C/C)c1ccc(O)cc1)c1ccc(O)cc1` [Dienestrol], the Euclidean distance with 786-O came to 0.782; with A549 it was 0.603; in the experiment with DU145, 0.8; in the experiment with FB, 0.859; with HEPG2, 0.715; in the experiment on OVCAR4, 0.784.

For the compound `O=C(O)C(O)C(O)C(=O)O` (centres undefined) [Tartaric acid], the Euclidean distance stood at 0.758 in the experiment with 786-O; 0.688 in the experiment with A549; 0.848 with DU145; 1.25 with FB; 0.481 with HEPG2; 0.632 in the experiment with OVCAR4.

On to `NS(=O)(=O)c1cc(C(=O)O)c(NCc2ccco2)cc1Cl` [Furosemide], for which the Euclidean distance in the experiment on 786-O turned out to be 1.62; with A549 it was 0.823; in the experiment on DU145, 1.83; in the experiment on FB, 1.25; in the experiment on HEPG2, 0.788; with OVCAR4, 0.747.

For the compound `O=C(Nc1cccnc1)N1CCC(Cc2cccc(Oc3ccc(C(F)(F)F)cn3)c2)CC1`, the Euclidean distance with 786-O was determined as 0.844; in the experiment on A549 it was 1.34; in the experiment on DU145, 0.774; in the experiment on FB, 0.825; in the experiment with HEPG2 it was 1.94; in the experiment on OVCAR4, 0.736.

`CC1=C(C(=O)O)N2C(=O)[C@@H](NC(=O)[C@H](N)C3=CCC=CC3)[C@H]2SC1` [Cephradine monohydrate]: the Euclidean distance is 1.65 with 786-O; 0.779 with A549; 2.12 with DU145; 0.776 in the experiment on FB; 0.698 with HEPG2; 0.618 in the experiment on OVCAR4.

Turning to `CCN1CCN(Cc2ccc(-c3cc4c(N[C@H](C)c5ccccc5)ncnc4[nH]3)cc2)CC1`, the Euclidean distance with 786-O was found to be 2.34; in the experiment with A549, 3.77; in the experiment on DU145 it was 1.92; in the experiment on FB, 2.96; with HEPG2, 1.73; in the experiment with OVCAR4 it was 1.02.

Turning to `CCN(CCCc1ccccc1)CCCc1ccccc1` [Alverine Citrate], the Euclidean distance with 786-O is 0.97; with A549, 1.06; with DU145, 1.22; with FB it was 1.12; in the experiment on HEPG2 it was 0.789; in the experiment on OVCAR4, 1.01.

Regarding `C[C@@H](O)[C@H]1C(=O)N2C(C(=O)[O-])=C(SC3Cn4cnc[n+]4C3)[C@H](C)[C@H]12` (some centres undefined) [Biapenem], the Euclidean distance amounted to 1.35 with 786-O; 0.934 in the experiment with A549; 1.14 in the experiment with DU145; 1.22 in the experiment with FB; 1.02 in the experiment with HEPG2; 0.838 with OVCAR4.

Regarding `Oc1nc(-c2ccc(C(F)(F)F)cc2)nc2c1CSCC2`, the Euclidean distance stood at 0.915 in the experiment on 786-O; 1.5 with A549; 1.11 in the experiment on DU145; 0.913 with FB; 0.766 with HEPG2; 1.15 with OVCAR4.

On to `OC[C@H]1O[C@H](O[C@H]2O[C@H](CO)[C@@H](O)[C@H](O)[C@H]2O)[C@H](O)[C@@H](O)[C@@H]1O` [D-(+)-Trehalose dihydrate], for which the Euclidean distance in the experiment with 786-O was determined as 0.894; in the experiment on A549 it was 1.33; in the experiment on DU145, 1.15; in the experiment with FB, 1.04; with HEPG2 it was 0.672; in the experiment on OVCAR4 it was 1.09.

`CCC[C@H](NC(=O)[C@@H]1[C@H]2CCC[C@H]2CN1C(=O)[C@@H](NC(=O)[C@@H](NC(=O)c1cnccn1)C1CCCCC1)C(C)(C)C)C(=O)C(=O)NC1CC1` [Telaprevir (VX-950)]: the Euclidean distance in the experiment with 786-O came to 1.35; in the experiment on A549, 1.63; with DU145, 1.2; in the experiment on FB it was 0.968; in the experiment with HEPG2, 0.621; with OVCAR4, 1.3.

As for `CC[C@H](C)[C@H](NC(=O)[C@H]([C@@H](C)CC)N(C)C(C)=O)C(=O)N[C@H](C(=O)N[C@@H](CC(C)C)C(=O)[C@@]1(C)CO1)[C@@H](C)O` [Epoxomycin], the Euclidean distance in the experiment on 786-O was 2.19; with A549, 2.8; with DU145, 2.62; in the experiment on FB it was 2.62; in the experiment on HEPG2, 2.95; in the experiment on OVCAR4, 3.12.

As to `Cc1cc(O)c(C(=O)N[C@@H](C(=O)N[C@@H]2C(=O)N3C(C(=O)O)=C(CSc4nnnn4C)CS[C@H]23)c2ccc(O)cc2)cn1` [Cefpiramide sodium], the Euclidean distance with 786-O was determined as 0.849; with A549, 1.35; in the experiment with DU145, 1.94; with FB, 1.17; in the experiment on HEPG2 it was 0.51; in the experiment on OVCAR4 it was 0.977.

In the case of `Fc1ccc(C(c2ccc(F)cc2)N2CCN(C/C=C/c3ccccc3)CC2)cc1` [Flunarizine 2HCl], the Euclidean distance was found to be 0.978 with 786-O; 1.16 with A549; 1.34 with DU145; 0.938 with FB; 2.13 in the experiment on HEPG2; 1.24 in the experiment with OVCAR4.
